Test results taken from PubChem BioAssay.
Where “and” joins values, the source holds several entries; their conditions need not be identical. Identical values can stand only once. Records with an inconclusive call do not appear. Some structures have more than one record in an assay (separate samples or runs), and their calls can disagree. Calls of active or inactive are those of the source. Cut-off read from the data, not from the text of the source, unless noted: active = inhibition above about 80%; inactive = the rest.

Tests used:
[1] = viability loss in pontine glioma line – cell-based, SU-DIPG-XIII, MIPE4.0, CellTiter-Glo, qHTS, dose response (AID 1347061; cut-off not given, nearly all actives have AC50 up to about 37 µM;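 note: cells exposed to compound for 48 hours before readout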); details: CellTiter-Glo ATP luminescence
[2] = viability loss in pontine glioma line – cell-based, JHH-DIPG-1, MIPE4.0, CellTiter-Glo, qHTS, dose response (AID 1347062; cut-off not given, nearly all actives have AC50 up to about 27 µM); details: JHH-DIPG-1 viability, CellTiter-Glo ATP luminescence
[3] = viability loss in pontine glioma line – cell-based, SU-DIPG-XXV, MIPE5.0, CellTiter-Glo, qHTS, dose response (AID 1347065; cut-off not given, nearly all actives have AC50 up to about 26 µM;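 note: cells exposed to compound for 48 hours before ATP readout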); details: CellTiter-Glo ATP luminescence
[4] = growth inhibition of DIPG cells – cell-based, MIPE4.0 library, CellTiter-Glo luminescence, qHTS (AID 1347066; cut-off not given, nearly all actives have AC50 up to about 30 µM;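 note: cells exposed to compound for 48 hours before readout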); details: SU-DIPG-VI viability, CellTiter-Glo ATP luminescence
[5] = growth inhibition of DIPG cells – cell-based, MIPE5.0 library, qHTS (AID 1347068; cut-off not given, nearly all actives have IC50 up to about 30 µM); details: SU-DIPG-XXV viability
[6] = growth inhibition, single agent or in combination, cell-based, chromothripsis tumors, cisplatin or BGB combos (AID 1671449); details: LFS_MB_P medulloblastoma cells;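 note: cells exposed for 96 hours; 0% = vehicle DMSO and 100% = killing by high DMSO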
[7] = growth inhibition, single agent and combos, cell-based, chromothripsis tumors, cisplatin or BGB combos (AID 1671450); details: HDN33 neuroblastoma cells, stronger effect = higher value;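 note: cells exposed to compound for four days; 0% = vehicle DMSO and 100% = cell killing by high DMSO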
[8] = growth inhibition, single agents and combos, ICB984, cell-based, cisplatin or BGB combos, synergistic combos for chromothripsis tumors (AID 1671451; call rule not given here;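 note: cells exposed for 96 hours before readout; 0% = vehicle DMSO and 100% = killing by high DMSO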); details: ICB984 medulloblastoma cells, drug combinations, stronger effect = higher value
[9] = growth inhibition, single agents and combos, LFS_MB_1R, cell-based, cisplatin or BGB combos, synergistic combos for chromothripsis tumors (AID 1671452); details: LFS_MB_1R medulloblastoma cells, stronger effect = higher value;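 note: cells exposed for 96 hours before readout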
[10] = growth inhibition, single agents and combos, HTB85, cell-based, BGB or cisplatin IC20 combos, synergistic combos for chromothripsis tumors (AID 1671453); details: HTB85 osteosarcoma cells, drug combinations, stronger effect = higher value;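 note: cells exposed for 96 hours before readout; 0% = vehicle DMSO and 100% = high DMSO killing control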
[11] = growth inhibition, MDA-MB-436, cell-based, BGB or cisplatin combos, synergistic combos for chromothripsis tumors (AID 1671458; call rule not given here;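 note: cells exposed for 96 hours; 0% = vehicle DMSO and 100% = killing by high DMSO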); details: MDA-MB-436 breast carcinoma growth inhibition, drug combinations, stronger effect = higher value
[12] = BT084 cell growth, single and combined drugs, ICGC_MB145, cisplatin and BGB IC40 combos (AID 1671461); details: BT084 medulloblastoma cells, drug combinations, stronger effect = higher value;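 note: cells exposed to drugs for 96 hours; 0% = vehicle DMSO and 100% = high DMSO full killing control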
[13] = RCMB18 cell growth, single agent and combined, cisplatin and BGB IC40 combos (AID 1671462); details: RCMB18 medulloblastoma cells, stronger effect = higher value;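 note: cells exposed to compound for four days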
[14] = CRL1545 cell growth, single agent and combined, cisplatin and BGB IC20 combos (AID 1671464); details: CRL1545 osteosarcoma cells, stronger effect = higher value;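 note: cells exposed to compound for 96 hours before readout; 0% = vehicle DMSO and 100% = high DMSO killing control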
[15] = JHH-DIPG-1 glioma cell viability, MIPE5.0 library, CellTiter-Glo luminescence, qHTS (AID 1347067; cut-off not given, nearly all actives have AC50 up to about 26 µM;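 note: cells exposed to compound for 48 hours before readout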); details: JHH-DIPG-1 glioma viability, CellTiter-Glo ATP luminescence
[16] = viability loss with induced miR-34 in A549 – imaging, A549 dox-inducible miR-34, nuclei and caspase counts, primary screen (AID 1347080;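 active = compounds whose cell count with miR-34 switched on is under 0.7 times the count with it off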); details: A549 miR-34 inducible, Hoechst nuclei count, 48 h
[17] = MELAS cybrid and Rieske KO viability enhancers – cell-based, MELAS cybrids, Rieske KO mouse fibroblasts, CellTiter-Glo, primary screen (AID 1508586;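 active = mean z-score across replicates of 1.96 or higher in either the MELAS or the Rieske mutant cell line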;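 note: z relative to plate mean and SD of compound and empty wells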); details: low glucose
[18] = measured here: combination with BGB IC40, at 0.05 µM
[19] = measured here: with BGB IC20 combination, at 0.5 µM
[20] = measured here: with cisplatin IC20 combination, at 0.5 µM
[21] = measured here: combination with cisplatin, at 0.5 µM

Cc1cnc(CNC(=O)c2c(=O)c3ccc(N4CCCN(C)CC4)nc3n3c2sc2ccccc23)cn1
outcome [1]: inactive
outcome [2]: inactive
outcome [3]: inactive
outcome [4]: inactive
outcome [5]: inactive
inhibition ([6]; at 0.5 µM, stronger effect = higher value): -32.6% (inactive) and -19.8% (inactive)
inhibition ([6]; measured here: combination with BGB IC20, at 0.005 µM): -4.81% and -24.5%
inhibition ([6]; measured here: combination with BGB IC40, at 0.005 µM): -1.91% and -28.2%
inhibition [6, 18]: 0.537% and -10.1%
inhibition ([6]; measured here: combination with cisplatin, at 0.5 µM, stronger effect = higher value): -27% and -20.6%
inhibition ([6]; measured here: combination with cisplatin, at 5 µM, stronger effect = higher value): 126% and 65.2%
inhibition ([7]; BGB combo, at 5 µM): 99.9% and 61.4%
inhibition ([7]; at 0.5 µM): 53.7% (inactive) and 26.5% (inactive)
inhibition ([7]; cisplatin combo, at 5 µM): 99.9% and 78%
inhibition [7, 19]: 51.6% and 27.6%
inhibition [7, 20]: 44.8% and 18.7%
inhibition ([7]; single agent, at 5 µM): 99.9% and 80.2%
inhibition ([8]; BGB IC20 combo, at 0.005 µM): 94.7% and -37.9%
inhibition ([8]; BGB IC40 combo, at 0.005 µM): 92.8% and -33.4%
inhibition ([8]; BGB IC40 combo, at 0.05 µM): 102%
inhibition ([8]; at 0.5 µM): -35% (inactive) and -18.1% (inactive)
inhibition ([8]; cisplatin combo, at 0.05 µM): 102%
inhibition ([8]; cisplatin combo, at 0.5 µM): -48.5% and -27.9%
inhibition ([8]; cisplatin combo, at 5 µM): -21.1% and -37.3%
inhibition ([8]; measured here: 5 uM single agent, at 5 µM): -8.37% and -11.6%
inhibition ([9]; at 0.5 µM): 6.38% (inactive) and -24.6% (inactive)
inhibition [9, 18]: -8.97% and -9.02%
inhibition [9, 21]: 91.9% and 6.04%
inhibition ([9]; measured here: combination with cisplatin, at 5 µM): 104% and 102%
inhibition ([10]; at 0.5 µM): 6.45% (inactive) and -21.5% (inactive)
inhibition ([10]; measured here: with BGB IC20, at 0.5 µM): 2.27% and -44.5%
inhibition ([10]; measured here: with BGB IC20, at 5 µM): 100% and 39.1%
inhibition ([10]; measured here: with cisplatin IC20, at 0.5 µM): -0.545% and -23%
inhibition ([10]; measured here: with cisplatin IC20, at 5 µM): 99.9% and 26.3%
inhibition ([10]; single agent, at 5 µM): 100% and 41.7%
inhibition ([11]; at 0.5 µM): 29.4% (inactive) and 4.69% (inactive)
inhibition ([11]; measured here: BGB combination, at 0.5 µM): 10.6% and -16.3%
inhibition ([11]; measured here: BGB combination, at 5 µM): 103% and -17.9%
inhibition ([11]; measured here: cisplatin combination, at 0.5 µM): 20.7% and -11.9%
inhibition ([11]; measured here: cisplatin combination, at 5 µM): 102% and 14.1%
inhibition ([12]; at 0.5 µM): -18.1% (inactive) and -56.2% (inactive)
inhibition ([12]; cisplatin combination, at 0.5 µM): 18.1% and -29.3%
inhibition ([12]; cisplatin combination, at 5 µM): 108% and 82.2%
inhibition ([12]; measured here: BGB IC40 combination 0.05 uM, at 0.05 µM): 77.5% and -15.1%
inhibition ([12]; single agent, at 5 µM): 106% and -74.4%
inhibition ([13]; at 0.5 µM): 85.6% (active) and -19.4% (inactive)
inhibition ([13]; cisplatin combo, at 5 µM): 101% and 100%
inhibition ([13]; measured here: BGB IC40 combination, at 0.05 µM): -21.6% and -12.2%
inhibition [13, 21]: 95.7% and -7.59%
inhibition ([13]; single agent, at 5 µM): 101%
inhibition ([14]; at 0.5 µM): 38.3% (inactive) and -17.2% (inactive)
inhibition [14, 19]: 36.7% and -12.7%
inhibition [14, 20]: 39% and -19.4%
inhibition ([14]; single agent, at 0.05 µM): 2.42% and -7.19%
inhibition ([14]; single agent, at 5 µM): 99.9%

COc1cc2c(cc1OC)CN(CCc1ccc(NC(=O)c3cc(OC)c(OC)cc3NC(=O)c3cnc4ccccc4c3)cc1)CC2
AC50 [1]: 20.9 µM (active)
outcome [2]: inactive
outcome [3]: inactive
outcome [15]: inactive
outcome [5]: inactive
fold change ([16]; stronger effect = lower value, cell number ratio, induced over uninduced): 0.948 (inactive)
fold change ([16]; measured here: relative caspase fold change +Dox/-Dox): 0.402
cell count ([16]; measured here: total cells with miR-34 induction, stronger effect = lower value): 8470
cell count ([16]; measured here: total cells without miR-34 induction): 8940
z-score ([17]; MELAS cybrid survival, CellTiter-Glo 48 h, stronger effect = higher value): -0.604 (inactive)
z-score ([17]; Rieske KO mouse fibroblast survival, CellTiter-Glo 72 h): 0.309

O=C(NC[C@H]1CN(c2ccc(N3CCOCC3=O)cc2)C(=O)O1)c1ccc(Cl)s1
outcome [1]: inactive
outcome [2]: inactive
outcome [4]: inactive
outcome [15]: inactive
outcome [5]: inactive
